Screening data from PubChem.
DT40 TDP1 no CPT: qHTS for Inhibitors of human tyrosyl-DNA phosphodiesterase 1 (TDP1): qHTS in cells in absence of CPT; Potency, µM (doses to about 46.2 µM), for inactives: top-dose activity change, negative = growth inhibition, usual class: inhibitors; 420,000 tested, 15% active; DT40 Tdp1-/- hTDP1 cells, no CPT, ATP luminescence, 48 h; AID 686978, 2013; note: potency is the fitted concentration of half-maximal effect; nearly all actives have a fitted effect of over 55% in size
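Growth of hTDP1-complemented DT40 Tdp1-knockout cells is measured by ATP luminescence after at least 48 hr compound exposure at 37 °C, with DMSO substituting for the 20 nM CPT used in the parallel screen.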
HT1080-NT tox: kills 2HG-producing HT-1080-NT fibrosarcoma cells. HT-1080-NT fibrosarcoma viability, CellTiter-Glo ATP luminescence, 48 h. Potency, µM (highest dose often 46.1 µM), inactives show top-dose activity, negative = less viability, usual class: cytotoxic. 360,000 tested, 1.6% active;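 note: NT is the 2HG producing partner of a matched IDH1 knockdown line; potency is the fitted concentration of half-maximal effect; 0% = DMSO-treated cells and -100% = media-only wells without cells; nearly all actives have a fitted effect of over 55% in size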
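Fibrosarcoma NT cells, 750 per well in 5% FBS RPMI, were exposed to compound for 48 hours. Viability: CellTiter-Glo luminescence.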
IL1B secr inh: blocks inflammasome-driven IL-1 beta release. THP-1 LPS/ATP IL-1B secretion, AlphaLISA, 16 h; active compounds read low. 360,000 tested, 4.7% active. activity change, % at 57.5 µM; in the data active = activity change below about -50%; inconclusive = mostly about -30% to -49%
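Secreted IL-1B measured by AlphaLISA bead assay after 16 h compound exposure of THP-1 cells; compounds (final up to 57.5 uM) added 1 h before LPS (250 ng/mL) and ATP (1.25 mM) stimulation; lower signal means less secretion.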
HT1080 IDH1KD tx: HT-1080 IDH1 knockdown cell toxicity (counter line); 360,000 tested, 2% active; AID 686971; Potency, µM (titrated, usually from 46.1 µM), for the others: top-dose activity, negative = toxicity, actives largely listed as cytotoxic; HT-1080 IDH1 knockdown viability, ATP luminescence, 48 h;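 note: potency is the fitted concentration of half-maximal effect; 0% = DMSO wells and -100% = cell-free medium wells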
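Cytotoxicity counter-line: IDH1KD HT-1080, 48 h, CellTiter-Glo. Curves classed by r2, magnitude and activity.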
DT40 TDP1 CPT: DT40-hTDP1 cell growth loss with CPT | 420,000 tested, 12% active | AID 686979 | chicken DT40 Tdp1-/-;hTDP1 cells + 20 nM CPT, ATP luminescence, 48 h | Potency, µM (titrated, usually from 46.2 µM), for the others: top-dose activity change, negative = growth inhibition, hits mostly inhibitors; note: potency is the fitted concentration of half-maximal effect; nearly all actives have a fitted effect of over 55% in size
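Chicken DT40 Tdp1-/- cells stably complemented with human TDP1 were seeded at 400 cells/well in medium containing 20 nM camptothecin, exposed to pin-transferred compounds, and grown at 37 °C for at least 48 hr. Viability was read as ATP luminescence.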
Numbers without * were called inactive; u = inconclusive; x = no result given; [ ] = another dose, or the depositor's remark. The list is not random: actives were taken first. Their share in the collection is about 19%. Unless noted, calls come from the whole dose curve; as a rule, active = well fitted curve in the direction sought with a large enough effect; inconclusive = small, poorly fitted or top-dose-only effect, or another doubt; inactive = no such curve, though single readings can be large; an effect the other way counts as inactive or inconclusive. Unless noted, % is set by controls: 0 for no effect and ±100 for the full control effect.

SMILES	DT40 TDP1 no CPT	HT1080-NT tox	IL1B secr inh	HT1080 IDH1KD tx	DT40 TDP1 CPT
CC1=NN(c2cccc(C(=O)O)c2)C(=O)/C1=C\C=C\c1ccco1	u	4%	-96*	0%	u
CC(=O)c1cc(C(=O)N2CCCC(CCC(=O)N(C)CCc3ccccn3)C2)cs1 (centres undefined)	-2%	-1%	11	-3%	-4%
CCOc1ccc(N/C(N)=N/c2nc(C)cc(C)n2)cc1	26µM*	-17%	-3	-1%	21µM*
Cc1c(C(=O)Nc2ccc3c4c(cccc24)CC3)cccc1[N+](=O)[O-]	16µM*	1%	47	-12%	u
COc1ccc(-c2nc(CN3CCC(C(=O)NC4CCCC4)CC3)c(C)o2)cc1OC	0%	8%	36	8%	-5%
COc1cc2nc(Cl)nc(N3CCOCC3)c2cc1OC	u	-5%	-3	-11%	u
C/C(CC(=O)Nc1ccccn1)=N\NC(=O)c1cnccn1	4%	1%	35	6%	-2%
COc1ccc2[nH]c(=O)c(CNc3cc(C)ccc3C)cc2c1	15µM*	u	-16	-28%	15µM*
COc1ccc(C(=O)NCCCC2CCCC2)cc1OC1CCN(C(C)C)CC1	16µM*	u	-22	u	16µM*
Cn1c(=O)[nH]c(=O)c2c1nc(Br)n2CC(O)c1ccccc1 (centres undefined)	1%	2%	37	4%[9.24 µM]	0%
Cc1ccc(NC(=O)C(C)OC(=O)c2ccc(NS(=O)(=O)c3ccc(F)c(F)c3)cc2)cc1 (centres undefined)	u	-22%	u	-21%	u
CC1(c2ccc(Cl)cc2)NC(=O)N(CC(=O)N2CCN(S(=O)(=O)c3ccccc3)CC2)C1=O (centres undefined)	u	-15%	-3	-6%	u
Cn1c(SCC2CCCO2)nnc1-c1ccc([N+](=O)[O-])cc1 (centres undefined)	1%	6%	31	8%	-2%
Cc1ccc2c(CN3CCOCC3)cc(=O)oc2c1C	-3%	0%	5	6%	9%
O=C(Cn1c(=O)c2sccc2n(CC(=O)Nc2ccc(Cl)cc2Cl)c1=O)NCCc1ccccc1	-18%	x	x	x	u
CCc1ccc(-c2cc3c(N4CCN(c5ccccc5)CC4)nccn3n2)cc1	21µM*	x	x	x	u
COc1cc([N+](=O)[O-])ccc1NC(=O)c1cccc(NC(=O)C(C)C)c1	29µM*	0%	x	-6%	u
COc1ccccc1Oc1ccc(S(=O)(=O)NCc2ccccn2)cc1	14µM*	-7%	-4	-29%	u
COc1ccc2oc(C(=O)Nc3ccc(N4CCOCC4)cc3)c(C)c2c1	u	3%	-57*	0%	u
CCCn1c(=O)c(C)cn2nc(N)nc12	-1%	x	x	x	6%
COc1cccc(CNC(=O)C2CCN(c3nc4ccc(Cl)cc4[nH]3)CC2)c1	u	x	x	x	21µM*
O=C(N/N=C\c1cc2c(cc1Cl)OCO2)c1cccs1	u	0%	0	-1%	u
CCOc1ccc(OCC)c(NC(=O)c2[nH]c(C)c(C(C)=O)c2C)c1	1%	8%	15	9%	-10%
Cc1nc2ccccc2c(=O)n1N(c1ccccc1)c1ccccc1	-28%	-2%	-29	0%	u
